# Experimental data reported in ChEMBL document CHEMBL1961873, “Compounds: GSK PKIS; Assays: Nanosyn kinase panel” (2012).
# Experiments:
# [1] = biological target: Sphingosine kinase 1 (Homo sapiens) (UniProt Q9NYA1); details: at 1 µM;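 note: mean SPHK1 inhibition value reported from the GSK PKIS kinase panel screen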
# [2] = biological target: T1, Sphingosine kinase 2 (Homo sapiens) (UniProt Q9NRA0); details: at 0.1 µM
# T1 sequence (whole entry): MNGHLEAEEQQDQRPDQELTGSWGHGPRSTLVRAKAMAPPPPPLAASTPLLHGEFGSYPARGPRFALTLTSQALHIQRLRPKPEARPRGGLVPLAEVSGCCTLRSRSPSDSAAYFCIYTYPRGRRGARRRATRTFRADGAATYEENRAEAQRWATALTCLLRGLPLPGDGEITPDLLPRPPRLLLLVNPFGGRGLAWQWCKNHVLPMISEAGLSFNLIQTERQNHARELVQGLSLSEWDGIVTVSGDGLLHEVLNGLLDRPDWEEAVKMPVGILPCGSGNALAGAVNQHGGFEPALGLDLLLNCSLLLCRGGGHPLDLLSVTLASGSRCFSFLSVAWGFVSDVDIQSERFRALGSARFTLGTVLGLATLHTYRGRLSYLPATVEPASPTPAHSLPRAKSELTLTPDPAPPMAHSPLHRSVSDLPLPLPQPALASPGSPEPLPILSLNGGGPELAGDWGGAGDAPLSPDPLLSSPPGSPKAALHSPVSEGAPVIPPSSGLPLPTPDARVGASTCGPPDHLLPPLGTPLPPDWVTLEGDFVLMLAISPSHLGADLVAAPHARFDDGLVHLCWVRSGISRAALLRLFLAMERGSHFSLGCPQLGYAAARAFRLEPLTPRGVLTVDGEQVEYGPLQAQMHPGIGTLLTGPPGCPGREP
# [3] = biological target: T1, Sphingosine kinase 2 (Homo sapiens); details: at 1 µM
# [4] = biological target: Casein kinase II subunit alpha (Homo sapiens) (UniProt P68400); details: at 1 µM;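 note: reported value is the mean CK2 inhibition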
# [5] = biological target: T2, Inhibitor of nuclear factor kappa-B kinase subunit alpha (Homo sapiens) (UniProt O15111); details: at 0.1 µM
# T2 sequence (whole entry): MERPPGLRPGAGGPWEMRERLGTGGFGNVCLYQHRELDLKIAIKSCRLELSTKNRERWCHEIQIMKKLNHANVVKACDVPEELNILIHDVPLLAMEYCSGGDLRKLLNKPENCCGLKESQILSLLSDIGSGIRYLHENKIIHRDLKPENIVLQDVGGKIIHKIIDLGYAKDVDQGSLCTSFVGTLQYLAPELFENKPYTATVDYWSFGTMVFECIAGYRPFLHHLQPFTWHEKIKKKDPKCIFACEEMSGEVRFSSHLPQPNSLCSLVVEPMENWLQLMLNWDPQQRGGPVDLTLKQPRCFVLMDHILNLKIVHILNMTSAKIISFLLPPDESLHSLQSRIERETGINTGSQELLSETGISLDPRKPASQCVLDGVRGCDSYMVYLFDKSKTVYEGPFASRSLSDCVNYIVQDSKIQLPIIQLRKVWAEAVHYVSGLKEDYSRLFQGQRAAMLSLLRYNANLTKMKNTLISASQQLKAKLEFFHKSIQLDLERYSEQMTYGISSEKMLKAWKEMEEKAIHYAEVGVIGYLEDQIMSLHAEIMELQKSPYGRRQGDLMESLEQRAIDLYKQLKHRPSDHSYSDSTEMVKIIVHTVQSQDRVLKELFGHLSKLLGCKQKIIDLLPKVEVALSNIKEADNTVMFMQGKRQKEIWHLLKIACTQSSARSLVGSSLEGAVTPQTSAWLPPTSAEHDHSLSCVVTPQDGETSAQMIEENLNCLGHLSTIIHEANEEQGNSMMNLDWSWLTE
# [6] = biological target: T2, Inhibitor of nuclear factor kappa-B kinase subunit alpha (Homo sapiens); details: at 1 µM
# [7] = biological target: T3, Inhibitor of nuclear factor kappa-B kinase subunit beta (Homo sapiens) (UniProt O14920); details: at 0.1 µM
# T3 sequence (whole entry): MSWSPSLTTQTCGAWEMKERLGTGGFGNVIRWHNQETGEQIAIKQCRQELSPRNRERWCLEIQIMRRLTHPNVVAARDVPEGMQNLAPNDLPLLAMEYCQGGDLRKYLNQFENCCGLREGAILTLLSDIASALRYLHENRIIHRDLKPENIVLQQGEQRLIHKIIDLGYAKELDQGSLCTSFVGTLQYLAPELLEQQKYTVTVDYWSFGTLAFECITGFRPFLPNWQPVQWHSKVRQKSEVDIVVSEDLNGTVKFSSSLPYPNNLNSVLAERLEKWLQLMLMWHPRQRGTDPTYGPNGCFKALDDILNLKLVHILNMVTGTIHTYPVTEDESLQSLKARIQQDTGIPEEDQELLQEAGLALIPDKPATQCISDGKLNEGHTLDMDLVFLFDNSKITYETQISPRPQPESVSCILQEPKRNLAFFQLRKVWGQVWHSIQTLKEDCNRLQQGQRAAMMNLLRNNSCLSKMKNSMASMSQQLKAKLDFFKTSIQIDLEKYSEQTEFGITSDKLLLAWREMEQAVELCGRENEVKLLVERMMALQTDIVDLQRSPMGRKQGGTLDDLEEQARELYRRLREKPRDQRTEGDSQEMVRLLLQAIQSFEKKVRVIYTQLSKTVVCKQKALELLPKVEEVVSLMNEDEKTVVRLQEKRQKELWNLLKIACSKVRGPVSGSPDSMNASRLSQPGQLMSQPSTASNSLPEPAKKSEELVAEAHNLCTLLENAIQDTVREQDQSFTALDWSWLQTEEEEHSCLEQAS
# [8] = biological target: T3, Inhibitor of nuclear factor kappa-B kinase subunit beta (Homo sapiens); details: at 1 µM
# [9] = biological target: T4, Inhibitor of nuclear factor kappa-B kinase subunit epsilon (Homo sapiens) (UniProt Q14164); details: at 0.1 µM
# T4 sequence (whole entry): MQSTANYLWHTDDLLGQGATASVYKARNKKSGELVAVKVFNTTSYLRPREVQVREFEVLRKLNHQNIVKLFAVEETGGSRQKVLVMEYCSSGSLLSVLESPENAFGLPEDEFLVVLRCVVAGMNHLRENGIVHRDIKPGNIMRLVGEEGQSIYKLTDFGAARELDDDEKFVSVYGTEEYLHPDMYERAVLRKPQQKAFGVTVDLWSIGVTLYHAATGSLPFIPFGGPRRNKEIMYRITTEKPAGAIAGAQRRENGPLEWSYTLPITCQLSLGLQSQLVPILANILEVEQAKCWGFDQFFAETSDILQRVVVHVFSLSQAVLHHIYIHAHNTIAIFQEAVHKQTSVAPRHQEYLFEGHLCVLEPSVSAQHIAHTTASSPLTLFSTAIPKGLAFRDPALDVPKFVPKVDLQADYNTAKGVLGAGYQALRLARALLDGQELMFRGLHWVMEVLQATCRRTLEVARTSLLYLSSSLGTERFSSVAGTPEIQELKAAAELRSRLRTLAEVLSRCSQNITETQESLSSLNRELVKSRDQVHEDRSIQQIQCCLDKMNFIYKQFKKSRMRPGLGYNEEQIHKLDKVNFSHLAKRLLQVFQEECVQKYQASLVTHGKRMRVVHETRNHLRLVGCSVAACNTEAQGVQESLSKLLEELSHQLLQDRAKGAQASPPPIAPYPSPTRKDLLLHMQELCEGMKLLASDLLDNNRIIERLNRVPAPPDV
# [10] = biological target: T4, Inhibitor of nuclear factor kappa-B kinase subunit epsilon (Homo sapiens); details: at 1 µM
# [11] = biological target: T5, Serine/threonine-protein kinase Nek1 (Homo sapiens) (UniProt Q96PY6); details: at 0.1 µM
# T5 sequence (whole entry): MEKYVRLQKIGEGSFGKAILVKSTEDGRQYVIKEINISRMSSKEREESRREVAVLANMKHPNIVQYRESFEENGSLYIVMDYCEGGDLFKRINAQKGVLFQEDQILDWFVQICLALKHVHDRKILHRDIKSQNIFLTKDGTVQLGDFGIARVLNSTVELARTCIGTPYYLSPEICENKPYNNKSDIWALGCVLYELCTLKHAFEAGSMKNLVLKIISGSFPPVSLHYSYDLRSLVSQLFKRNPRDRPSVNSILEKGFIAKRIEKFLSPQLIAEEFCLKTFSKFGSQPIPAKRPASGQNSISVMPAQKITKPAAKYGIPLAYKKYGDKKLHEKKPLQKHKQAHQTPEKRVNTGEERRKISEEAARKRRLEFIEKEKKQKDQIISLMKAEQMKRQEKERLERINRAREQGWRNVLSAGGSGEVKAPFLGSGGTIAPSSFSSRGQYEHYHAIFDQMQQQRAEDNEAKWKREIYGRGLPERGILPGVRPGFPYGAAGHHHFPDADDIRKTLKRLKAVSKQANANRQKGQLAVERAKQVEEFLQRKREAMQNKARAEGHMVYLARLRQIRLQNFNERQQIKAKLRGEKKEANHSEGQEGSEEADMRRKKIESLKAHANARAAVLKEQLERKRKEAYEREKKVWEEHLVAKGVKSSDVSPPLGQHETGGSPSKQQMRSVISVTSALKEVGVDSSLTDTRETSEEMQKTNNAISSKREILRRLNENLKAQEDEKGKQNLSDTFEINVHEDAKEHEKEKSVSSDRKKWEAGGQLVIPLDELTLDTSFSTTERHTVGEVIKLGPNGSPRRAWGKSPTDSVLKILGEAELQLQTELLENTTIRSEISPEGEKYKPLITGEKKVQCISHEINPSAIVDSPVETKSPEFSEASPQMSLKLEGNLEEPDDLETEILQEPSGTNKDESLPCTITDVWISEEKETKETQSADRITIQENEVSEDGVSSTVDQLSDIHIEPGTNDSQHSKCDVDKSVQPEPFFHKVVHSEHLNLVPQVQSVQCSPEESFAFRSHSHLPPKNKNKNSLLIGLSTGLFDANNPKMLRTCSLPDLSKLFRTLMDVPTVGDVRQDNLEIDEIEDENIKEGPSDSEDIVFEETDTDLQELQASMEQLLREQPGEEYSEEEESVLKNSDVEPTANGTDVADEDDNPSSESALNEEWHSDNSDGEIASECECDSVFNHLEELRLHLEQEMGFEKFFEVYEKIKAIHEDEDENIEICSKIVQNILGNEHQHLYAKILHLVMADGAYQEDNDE
# [12] = biological target: T5, Serine/threonine-protein kinase Nek1 (Homo sapiens); details: at 1 µM
# [13] = biological target: T6, Serine/threonine-protein kinase Nek2 (Homo sapiens) (UniProt P51955); details: at 0.1 µM
# T6 sequence (whole entry): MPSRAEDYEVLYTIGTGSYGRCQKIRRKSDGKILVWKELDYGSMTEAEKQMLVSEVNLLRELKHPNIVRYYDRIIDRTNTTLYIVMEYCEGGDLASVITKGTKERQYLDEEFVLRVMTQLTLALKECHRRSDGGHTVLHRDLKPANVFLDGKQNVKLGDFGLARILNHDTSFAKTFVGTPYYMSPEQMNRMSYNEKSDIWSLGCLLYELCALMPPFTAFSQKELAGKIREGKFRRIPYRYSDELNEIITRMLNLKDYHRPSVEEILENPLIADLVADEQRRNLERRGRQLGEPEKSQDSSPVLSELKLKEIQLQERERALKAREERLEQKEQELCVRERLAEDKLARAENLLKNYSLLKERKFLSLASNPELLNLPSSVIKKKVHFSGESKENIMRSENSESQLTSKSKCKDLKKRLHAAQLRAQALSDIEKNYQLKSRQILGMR
# [14] = biological target: T6, Serine/threonine-protein kinase Nek2 (Homo sapiens); details: at 1 µM
# [15] = biological target: Serine/threonine-protein kinase Nek6 (Homo sapiens) (UniProt Q9HC98); details: at 0.1 µM
# [16] = biological target: Serine/threonine-protein kinase Nek6 (Homo sapiens) (UniProt Q9HC98); details: at 1 µM
# [17] = biological target: Serine/threonine-protein kinase Nek7 (Homo sapiens) (UniProt Q8TDX7); details: at 0.1 µM
# [18] = biological target: Serine/threonine-protein kinase Nek7 (Homo sapiens) (UniProt Q8TDX7); details: at 1 µM
# [19] = biological target: T7, Serine/threonine-protein kinase Nek9 (Homo sapiens) (UniProt Q8TD19); details: at 0.1 µM;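 note: reported value is the mean percent inhibition of NEK9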
# T7 sequence (whole entry): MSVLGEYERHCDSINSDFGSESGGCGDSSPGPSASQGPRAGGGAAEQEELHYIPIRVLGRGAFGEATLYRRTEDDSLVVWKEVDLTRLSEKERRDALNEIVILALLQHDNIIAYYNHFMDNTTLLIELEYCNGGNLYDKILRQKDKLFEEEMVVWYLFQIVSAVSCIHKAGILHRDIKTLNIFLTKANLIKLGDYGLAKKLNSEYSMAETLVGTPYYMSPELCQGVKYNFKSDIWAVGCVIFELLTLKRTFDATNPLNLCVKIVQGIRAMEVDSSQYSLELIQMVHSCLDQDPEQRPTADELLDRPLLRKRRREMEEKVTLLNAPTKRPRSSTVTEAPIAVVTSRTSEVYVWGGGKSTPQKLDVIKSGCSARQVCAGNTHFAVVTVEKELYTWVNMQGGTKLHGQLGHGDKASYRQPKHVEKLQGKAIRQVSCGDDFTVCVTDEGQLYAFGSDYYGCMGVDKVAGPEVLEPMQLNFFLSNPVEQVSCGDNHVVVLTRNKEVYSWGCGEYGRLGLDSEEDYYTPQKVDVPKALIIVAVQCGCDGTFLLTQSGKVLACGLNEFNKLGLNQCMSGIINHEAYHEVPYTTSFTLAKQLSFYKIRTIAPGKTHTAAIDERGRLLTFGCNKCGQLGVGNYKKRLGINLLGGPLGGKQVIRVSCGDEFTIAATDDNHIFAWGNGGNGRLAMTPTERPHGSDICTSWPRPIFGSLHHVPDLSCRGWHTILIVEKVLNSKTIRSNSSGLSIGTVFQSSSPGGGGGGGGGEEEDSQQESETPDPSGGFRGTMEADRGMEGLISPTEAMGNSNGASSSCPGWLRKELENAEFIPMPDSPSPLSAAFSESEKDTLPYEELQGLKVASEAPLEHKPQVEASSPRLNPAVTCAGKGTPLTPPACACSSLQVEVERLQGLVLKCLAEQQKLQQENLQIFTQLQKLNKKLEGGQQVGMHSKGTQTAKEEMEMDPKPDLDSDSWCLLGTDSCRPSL
# Serine/threonine-protein kinase Nek7 (Homo sapiens), sequence (Q8TDX7 whole entry, looked up): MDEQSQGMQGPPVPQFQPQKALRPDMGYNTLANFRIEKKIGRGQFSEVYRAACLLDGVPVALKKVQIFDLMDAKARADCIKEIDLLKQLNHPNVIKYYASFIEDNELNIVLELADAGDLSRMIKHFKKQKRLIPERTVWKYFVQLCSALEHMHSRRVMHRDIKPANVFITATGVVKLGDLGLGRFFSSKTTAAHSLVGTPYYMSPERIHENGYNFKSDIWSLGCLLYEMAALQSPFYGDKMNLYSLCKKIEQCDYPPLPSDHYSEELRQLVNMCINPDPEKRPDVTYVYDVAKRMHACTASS
# Serine/threonine-protein kinase Nek6 (Homo sapiens), sequence (Q9HC98 whole entry): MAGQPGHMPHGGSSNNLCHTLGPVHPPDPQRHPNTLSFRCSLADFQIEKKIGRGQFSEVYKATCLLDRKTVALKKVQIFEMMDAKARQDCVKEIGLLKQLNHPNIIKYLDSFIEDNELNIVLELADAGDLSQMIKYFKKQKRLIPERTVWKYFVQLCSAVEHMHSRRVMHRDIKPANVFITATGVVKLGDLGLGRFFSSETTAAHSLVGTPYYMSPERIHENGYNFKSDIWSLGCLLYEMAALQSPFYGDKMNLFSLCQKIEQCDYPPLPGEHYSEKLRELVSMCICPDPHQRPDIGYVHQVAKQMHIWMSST
# Sphingosine kinase 1 (Homo sapiens), sequence (Q9NYA1 whole entry): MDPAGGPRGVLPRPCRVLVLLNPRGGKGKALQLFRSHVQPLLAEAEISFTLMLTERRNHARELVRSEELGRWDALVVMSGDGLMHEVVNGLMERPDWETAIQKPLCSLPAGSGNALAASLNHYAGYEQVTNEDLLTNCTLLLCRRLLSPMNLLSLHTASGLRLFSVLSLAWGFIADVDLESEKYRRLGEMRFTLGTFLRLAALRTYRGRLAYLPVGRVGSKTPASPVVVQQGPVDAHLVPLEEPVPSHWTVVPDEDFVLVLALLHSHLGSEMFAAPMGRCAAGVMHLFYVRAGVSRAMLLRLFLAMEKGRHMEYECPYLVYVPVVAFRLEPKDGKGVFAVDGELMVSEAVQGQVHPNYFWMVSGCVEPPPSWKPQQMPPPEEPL
# Casein kinase II subunit alpha (Homo sapiens), sequence (P68400 whole entry, looked up): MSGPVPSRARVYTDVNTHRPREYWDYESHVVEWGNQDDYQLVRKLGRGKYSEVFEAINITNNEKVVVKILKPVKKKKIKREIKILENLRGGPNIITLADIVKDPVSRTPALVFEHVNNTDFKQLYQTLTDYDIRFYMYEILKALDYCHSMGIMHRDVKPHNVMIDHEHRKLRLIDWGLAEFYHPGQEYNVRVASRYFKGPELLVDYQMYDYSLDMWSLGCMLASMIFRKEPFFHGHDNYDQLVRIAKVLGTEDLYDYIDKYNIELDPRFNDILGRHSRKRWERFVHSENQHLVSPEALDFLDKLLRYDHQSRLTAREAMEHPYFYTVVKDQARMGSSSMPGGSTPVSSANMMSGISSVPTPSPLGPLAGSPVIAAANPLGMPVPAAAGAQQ
smiles,measurement,setting,value
CCC(=O)Nc1ccc(C)c(-c2ccc(C(=O)NCC3CC3)cc2)c1,inhibition,[1],0.8%
same,inhibition,[2],-0.3%
same,inhibition,[3],0.9%
same,inhibition,[4],2.11%
same,inhibition,[5],10.5%
same,inhibition,[6],7.65%
same,inhibition,[7],5.07%
same,inhibition,[8],5.57%
same,inhibition,[9],9.75%
same,inhibition,[10],4.21%
same,inhibition,[11],2.34%
same,inhibition,[12],2.64%
same,inhibition,[13],4.55%
same,inhibition,[14],0.77%
same,inhibition,[15],2.45%
same,inhibition,[16],0.12%
same,inhibition,[17],3.13%
same,inhibition,[18],8.32%
same,inhibition,[19],8.46%
